The source made the active and inactive calls.
Columns and labels:
Albumin (Bos taurus) = Albumin (Bos taurus) (UniProt P02769); experiment: compounds binding labelled BSA control protein – biochemical, small-molecule microarray, Alexa647 label, 635/667 nm fluorescence, artefact control for SMM control protein annotation, profiling panel (AID 1118); conditions: BSA-A647 binding, fluorescence 635 nm, higher = more signal;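 also: score merges 667 nm emission intensity and signal-to-noise per printed compound spot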
Albumin (Bos taurus), sequence (P02769 whole entry, looked up): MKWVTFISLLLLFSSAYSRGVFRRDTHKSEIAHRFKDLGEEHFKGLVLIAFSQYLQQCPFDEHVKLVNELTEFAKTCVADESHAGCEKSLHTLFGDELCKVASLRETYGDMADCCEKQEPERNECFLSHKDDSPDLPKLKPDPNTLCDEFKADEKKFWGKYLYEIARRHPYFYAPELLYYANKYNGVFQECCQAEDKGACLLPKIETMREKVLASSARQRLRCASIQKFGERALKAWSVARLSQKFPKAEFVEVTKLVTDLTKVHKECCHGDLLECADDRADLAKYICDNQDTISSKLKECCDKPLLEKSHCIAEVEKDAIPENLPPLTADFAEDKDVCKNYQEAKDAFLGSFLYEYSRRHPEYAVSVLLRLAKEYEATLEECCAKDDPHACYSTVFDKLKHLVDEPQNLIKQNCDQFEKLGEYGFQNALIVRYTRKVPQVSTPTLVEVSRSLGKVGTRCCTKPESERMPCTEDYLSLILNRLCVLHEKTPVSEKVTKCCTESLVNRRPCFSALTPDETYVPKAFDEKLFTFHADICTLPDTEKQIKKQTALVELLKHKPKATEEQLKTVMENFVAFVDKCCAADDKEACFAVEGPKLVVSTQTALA

[1] = probe aXIP binding to arrayed compounds – biochemical, NeuroSMM set, 635/667 nm fluorescence, primary screen (AID 1119); conditions: small-molecule microarray, higher = more signal, called active from +8 up or from −8 down;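 also: probe is the protein aXip251-270 applied at 1 µg/mL to compound-printed slides; binding of probe to printed compounds measured as 667 nm fluorescence plus signal to noise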
[2] = probe aNOTCH3 binding on compound microarray – biochemical, small-molecule microarray, 635/667 nm fluorescence, primary screen (AID 1120); conditions: higher = more signal;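 also: probe is a biotin-tagged antibody raised against NOTCH3 rather than NOTCH3 protein; score merges spot fluorescence near 667 nm with spot signal to noise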
[3] = probe aNOTCH2 binding on compound microarray – biochemical, small-molecule microarray, 635/667 nm fluorescence, primary screen (AID 1121); conditions: higher = more signal;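 also: score merges feature fluorescence read at 667 nm with its signal to noise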
[4] = molecular target: Carbonic anhydrase 2 (Homo sapiens) (UniProt P00918); experiment: compounds binding carbonic anhydrase 2 – biochemical, small-molecule microarray, Alexa647-labelled CAII, profiling panel (AID 1122); conditions: CAII-A647 binding fluorescence, higher = more signal
[5] = COS7 lysate on small-molecule microarray, probe aHis, 635 nm (AID 1123); conditions: COS7 cell lysate, fluorescence, higher = more signal;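 also: z-score combines 667nm fluorescence intensity with signal-to-noise per printed compound spot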
[6] = probe aLAP1 signal on lysate-treated microarray – cell lysate, small-molecule microarray, COS7 lysate, primary screen (AID 1124); conditions: probe aLAP1, fluorescence, higher = more signal;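 also: lysate comes from COS7 cells expressing LAP1 and is applied at 0.3 µg/mL; score merges spot fluorescence near 667 nm with signal-to-noise over triplicate slides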
Sam68 (KHDRBS1) = experiment: compounds binding KHDRBS1 protein – biochemical, small-molecule microarray, 635 nm fluorescence, primary screen (AID 1125); conditions: higher = more signal;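 also: score merges 667 nm channel intensity with signal to noise over triplicate slides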
[7] = test system: Chordin-like protein 2 (CHRDL2); experiment: compounds binding chordin-like 2 – biochemical, small-molecule microarray, 635 nm fluorescence, primary screen (AID 1126); conditions: fluorescence 635 nm, higher = more signal;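 also: printed compound slides probed with Chrdl2 protein at 4 µg/mL for 1 h at 4 C; score merges 667 nm emission intensity with signal to noise over three replicate slides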
[8] = molecular target: Concanavalin-A (Canavalia ensiformis) (UniProt P02866); experiment: compounds binding concanavalin A lectin – biochemical, small-molecule microarray, Alexa647 label, 635 nm, artefact control for SMM control protein annotation, primary screen (AID 1127); conditions: ConA-A647 binding fluorescence, higher = more signal;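 also: z combines 667 nm emission intensity with signal-to-noise across three replicate slides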
Concanavalin-A (Canavalia ensiformis), sequence (P02866 whole entry, looked up): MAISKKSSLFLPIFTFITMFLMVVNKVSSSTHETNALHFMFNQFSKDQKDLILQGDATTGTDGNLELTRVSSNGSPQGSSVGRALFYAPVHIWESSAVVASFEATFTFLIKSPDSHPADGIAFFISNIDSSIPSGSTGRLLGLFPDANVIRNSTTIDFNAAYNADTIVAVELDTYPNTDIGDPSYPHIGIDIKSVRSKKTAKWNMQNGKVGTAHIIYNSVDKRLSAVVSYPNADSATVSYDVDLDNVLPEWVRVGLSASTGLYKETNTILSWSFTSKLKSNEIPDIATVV

[9] = compounds binding Alexa647 anti-His antibody – biochemical, small-molecule microarray, 635 nm fluorescence, artefact control for SMM control protein annotation, primary screen (AID 1128); conditions: higher = more signal;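 also: score merges feature fluorescence with signal-to-noise for each printed compound spot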
[10] = test system: Human papillomavirus type 1a E7 protein (residues 1-88); experiment: HPV1a E7 small-molecule binders, primary screen, biochemical, small-molecule microarray, residues 1-88, 635 nm (AID 1129); conditions: small-molecule microarray binding, fluorescence 635 nm; higher = more signal
[11] = molecular target: Focal adhesion kinase 1 (Homo sapiens) (UniProt Q05397); experiment: PTK2 protein binding on printed compound slides – biochemical, small-molecule microarray, 635/667 nm fluorescence, BSA, DTT, primary screen (AID 1130); conditions: 635 nm fluorescence, higher = more signal;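 also: composite of spot emission at 667 nm and signal to noise over triplicate slides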
Focal adhesion kinase 1 (Homo sapiens), sequence (Q05397 whole entry, looked up): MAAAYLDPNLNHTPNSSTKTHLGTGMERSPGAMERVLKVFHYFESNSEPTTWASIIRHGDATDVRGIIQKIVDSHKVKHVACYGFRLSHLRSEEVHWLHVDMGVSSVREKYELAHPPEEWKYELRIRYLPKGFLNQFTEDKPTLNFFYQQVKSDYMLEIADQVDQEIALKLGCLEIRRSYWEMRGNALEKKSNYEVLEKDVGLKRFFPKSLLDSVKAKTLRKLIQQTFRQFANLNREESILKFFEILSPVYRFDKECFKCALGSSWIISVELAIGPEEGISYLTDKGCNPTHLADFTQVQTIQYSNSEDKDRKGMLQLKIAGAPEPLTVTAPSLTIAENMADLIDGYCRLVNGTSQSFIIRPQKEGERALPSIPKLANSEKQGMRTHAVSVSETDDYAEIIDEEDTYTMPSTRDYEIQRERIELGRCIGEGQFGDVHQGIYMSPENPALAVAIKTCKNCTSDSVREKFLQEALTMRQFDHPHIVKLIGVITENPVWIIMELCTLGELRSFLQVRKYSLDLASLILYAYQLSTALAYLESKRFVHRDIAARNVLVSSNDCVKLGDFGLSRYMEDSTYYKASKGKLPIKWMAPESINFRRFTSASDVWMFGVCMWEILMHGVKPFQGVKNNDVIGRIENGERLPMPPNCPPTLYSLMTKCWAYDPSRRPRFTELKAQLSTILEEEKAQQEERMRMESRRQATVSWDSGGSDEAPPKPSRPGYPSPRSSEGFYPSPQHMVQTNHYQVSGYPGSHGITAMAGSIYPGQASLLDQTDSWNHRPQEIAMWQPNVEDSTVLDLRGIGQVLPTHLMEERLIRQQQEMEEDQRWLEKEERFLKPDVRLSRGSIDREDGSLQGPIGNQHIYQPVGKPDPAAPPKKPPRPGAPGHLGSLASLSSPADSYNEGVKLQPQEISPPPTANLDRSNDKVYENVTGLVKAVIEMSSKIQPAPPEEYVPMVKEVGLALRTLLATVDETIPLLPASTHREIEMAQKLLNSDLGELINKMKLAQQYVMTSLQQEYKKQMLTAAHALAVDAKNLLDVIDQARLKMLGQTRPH

[12] = test system: Fibrinogen (Alexa647-labelled); experiment: Alexa647-fibrinogen binding to printed small molecules – biochemical, small-molecule microarray, 635/667 nm fluorescence, artefact control for SMM control-protein annotation, profiling panel (AID 1131); conditions: fibrinogen-A647 binding fluorescence, higher = more signal;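 also: z-score merges 667 nm fluorescence with per-spot signal-to-noise over triplicate slides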
[13] = molecular target: Follistatin (Homo sapiens) (UniProt P19883); experiment: FST protein binding to printed compounds – biochemical, small-molecule microarray, 635/667 nm fluorescence, primary screen (AID 1132); conditions: 635 nm fluorescence, higher = more signal
Follistatin (Homo sapiens), sequence (P19883 whole entry, looked up): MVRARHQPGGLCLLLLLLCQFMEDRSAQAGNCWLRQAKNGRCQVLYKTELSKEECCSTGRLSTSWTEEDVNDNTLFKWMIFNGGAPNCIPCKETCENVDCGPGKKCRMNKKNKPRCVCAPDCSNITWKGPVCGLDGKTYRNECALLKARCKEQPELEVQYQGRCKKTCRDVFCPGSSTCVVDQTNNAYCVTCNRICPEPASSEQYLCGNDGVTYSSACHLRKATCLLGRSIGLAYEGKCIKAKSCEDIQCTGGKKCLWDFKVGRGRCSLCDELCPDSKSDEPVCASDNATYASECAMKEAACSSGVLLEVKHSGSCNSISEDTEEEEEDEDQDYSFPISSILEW

[14] = molecular target: Fibroblast growth factor 2 (Homo sapiens) (UniProt P09038); experiment: basic fibroblast growth factor binding to printed compounds – biochemical, small-molecule microarray, 635/667 nm fluorescence, primary screen (AID 1133); conditions: FGF2, fluorescence 635/667, higher = more signal
Fibroblast growth factor 2 (Homo sapiens), sequence (P09038 whole entry, looked up): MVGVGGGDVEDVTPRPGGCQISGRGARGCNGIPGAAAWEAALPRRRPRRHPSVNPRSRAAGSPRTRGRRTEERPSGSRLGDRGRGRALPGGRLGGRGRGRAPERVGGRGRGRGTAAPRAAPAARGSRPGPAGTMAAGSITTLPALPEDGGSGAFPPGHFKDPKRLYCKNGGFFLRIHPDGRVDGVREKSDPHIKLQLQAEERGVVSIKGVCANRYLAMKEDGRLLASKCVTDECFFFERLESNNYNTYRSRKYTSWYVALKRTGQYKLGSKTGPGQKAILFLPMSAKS

[15] = JC-1 mitochondrial potential readout, lung cancer cells – cell-based, A549, JC-1 fluorescence, basal, 24 h, 100 nL, profiling panel (AID 1138); conditions: higher = more signal;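 also: A549 lung adenocarcinoma cells under basal conditions with no added stimulus; test concentration not given here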
Lefty1 = Lefty1 protein binding to printed compounds – biochemical, small-molecule microarray, 635/667 nm fluorescence, primary screen (AID 1139); conditions: fluorescence 635/667, higher = more signal
[16] = test system: wheat germ agglutinin (Triticum aestivum), Alexa647-labelled; experiment: Alexa647-WGA lectin binding to printed small molecules – biochemical, small-molecule microarray, 635/667 nm fluorescence, artefact control for SMM control-protein annotation, profiling panel (AID 1140); conditions: WGA-A647 binding, 635 nm fluorescence, higher = more signal;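 also: score merges 667 nm feature emission with signal to noise over triplicate slides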
[17] = molecular target: Luciferin 4-monooxygenase (Photinus pyralis) (UniProt P08659); experiment: inhibition of purified Photinus pyralis luciferase – biochemical, luminescence, purified enzyme, 2006 set, primary screen (AID 1141); conditions: purified firefly luciferase, SteadyGlo luminescence, 30 min; higher = more signal, called active from +8 up or from −8 down;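 also: cell-free assay with purified firefly luciferase at 100 ng per well in PBS; test concentration not given here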
Luciferin 4-monooxygenase (Photinus pyralis), sequence (P08659 whole entry, looked up): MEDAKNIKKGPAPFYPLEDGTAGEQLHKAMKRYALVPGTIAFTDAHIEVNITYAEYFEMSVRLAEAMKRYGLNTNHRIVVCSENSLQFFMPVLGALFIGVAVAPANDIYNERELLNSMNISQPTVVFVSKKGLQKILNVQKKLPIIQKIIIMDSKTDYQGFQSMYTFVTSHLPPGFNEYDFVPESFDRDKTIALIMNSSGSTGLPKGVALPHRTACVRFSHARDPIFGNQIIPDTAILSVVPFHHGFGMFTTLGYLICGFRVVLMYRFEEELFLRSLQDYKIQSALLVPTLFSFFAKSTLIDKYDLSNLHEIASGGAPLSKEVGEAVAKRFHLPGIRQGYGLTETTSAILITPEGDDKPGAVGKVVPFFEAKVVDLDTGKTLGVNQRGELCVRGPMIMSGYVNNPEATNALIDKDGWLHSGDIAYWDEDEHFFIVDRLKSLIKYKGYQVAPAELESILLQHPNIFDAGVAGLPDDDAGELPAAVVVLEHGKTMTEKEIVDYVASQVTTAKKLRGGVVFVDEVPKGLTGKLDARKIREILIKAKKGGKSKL

SMILES | composite z-score (Albumin (Bos taurus)) | composite Z-score [1] | composite z-score [2] | composite z-score [3] | composite z-score [4] | composite z-score [5] | composite z-score [6] | composite z-score (Sam68 (KHDRBS1)) | composite z-score [7] | composite z-score [8] | composite z-score [9] | composite z-score [10] | composite z-score [11] | composite z-score [12] | composite z-score [13] | composite z-score [14] | z-score [15] | composite z-score (Lefty1) | composite z-score [16] | z-score [17]
CCCNC(=O)[C@@H]1c2ccccc2C(=O)N(Cc2ccc(OC(F)(F)F)cc2)[C@H]1c1ccc(CO)cc1 | 0.27 | -0.123 (inactive) | -0.0288 | -0.0326 | 0.158 | 0.677 | -0.374 | 0.416 | 0.102 | 0.0505 | 0.0772 | 0.907 | -0.0662 | 0.368 | 0.887 | 0.908 | 1.93 | -0.0534 | 0.0988 | 0.283 (inactive)
O=C1C2C=CC(C(O)C3CC=CCC3)N(Nc3ccccc3)C2C(=O)N1c1ccccc1 (stereo not given) | 0.918 | 2.06 (inactive) | 0.366 | 0.0607 | 0.749 | 2.33 | 0.093 | 1.07 | 0.718 | 0.567 | 0.41 | 1.21 | 1.17 | 0.944 | 1.27 | 0.119 | -1.15 | 0.135 | 0.458 | -0.313 (inactive)
Cc1ccc(C(C)CC(O)C2C=CC3C(=O)N(c4ccccc4)C(=O)C3N2Nc2ccccc2)o1 (stereo not given) | 0.804 | -0.474 (inactive) | 0.257 | -0.0303 | 0.382 | 1.55 | 0.412 | 1.29 | -0.19 | 1.09 | 0.943 | 1.28 | 0.908 | 0.821 | 1.03 | -0.0968 | -0.592 | -0.0661 | 0.982 | -1.22 (inactive)

— PubChem BioAssay
